Laboratory results taken from PubChem BioAssay AID488890 (Southern Research Specialized Biocontainment Screening …, 2010).
Among all 320,000 compounds or so, about 1,300 (0.41%) were called active. Roughly 3% stayed inconclusive and do not appear here. The rule behind the calls is not given here. The list is a sample of the results. Potency and affinity values are given separately.

Test: growth inhibition of non-replicating M. tuberculosis (AID 488890);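 note: plate controls were DMSO cells for no effect and high antibiotic wells for full effect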
Conditions: Mycobacterium tuberculosis non-replicating, at 25 µM, stronger effect = higher value

SMILES | inhibition [%]
CCc1cccc(OCC(=O)Nc2c[nH]c(=O)[nH]c2=O)c1 | -17.2
COc1ccc(N2CC(NS(=O)(=O)c3cccs3)CC2=O)cc1 (stereo not drawn) | -13.6
CCOc1ccc(NC(=O)CSc2nnc(C(C)C)n2CC)cc1 | 11.7
CCn1cc(/C=C(\NC(=O)c2ccccc2F)C(=O)NCCCn2ccnc2)c2ccccc21 | 14.8
COc1ccc(NC(=O)CSc2nc(-c3ccco3)nc3cc(=O)[nH]n23)cc1Cl | 14.5
CCCN(Cc1nnc(-c2ccccc2Cl)o1)C(=O)c1ccc(C)c(S(=O)(=O)N2CCOCC2)c1 | -1.62
CC(=O)C[C@@H](O)CC(=O)[C@@H]1OC(=O)CCCCCCCc2ccccc21 | 4.28
Cc1ccc(C(=O)Nc2scc(-c3ccccc3)c2C(=O)O)cc1 | 67.7
CCOC(=O)c1c(C)[nH]c(C=O)c1Cc1cccc(Cl)c1 | 22.5
NC(=O)c1ccccc1NC(=S)NC(=O)c1ccc(Br)o1 | 13.4
Cc1ccc(OCC(=O)Nc2ccncc2)cc1 | 76.7
Cc1cc(OCC(=O)Nc2ccncc2)c(C)cc1Br | 68
O=C(COc1ccc([N+](=O)[O-])cc1)N/N=C/c1ccccn1 | 64.7
O=C(CNc1ccc2ccccc2c1)N/N=C/c1ccccn1 | 56.7
Cc1cc(OCC(=O)Nc2ccncc2)cc(C)c1Br | 62.5
Cc1cc(C)cc(OCC(=O)Nc2ccncc2)c1 | 2.54
COC(=O)COc1ccc(/C=N/NC(=O)c2ccc(N(Cc3ccccc3)S(C)(=O)=O)cc2)cc1 | 64.2
CCn1c(SCc2cccnc2)nnc1-c1c[nH]c2ccccc12 | -5.65
CC(=O)N1CCCc2cc(S(=O)(=O)NCCC3=CCCCC3)ccc21 | 17.1
CCOC(=O)c1ccc(CNCc2ccc(Br)cc2)cc1 | 43.5
CC(=O)NCC(=O)OCC(=O)c1ccc(Br)cc1 | 27.9
COc1ccc(C(=O)OCCN2CCCCC2)cc1 | 4.85
COc1ccc(C(=O)CN2CCCCC2)cc1 | -2.71

SMILES | inhibition [%]
CC(C)Oc1ccc(OCCCN2CCCCCC2)cc1 | 35.7
O=C(CCN1CCCCC1)Nc1ccccc1 | -3.98
O=C(CCCCN1CCCCC1)c1ccccc1 | -7.7
O=C(CN1CCCCC1)c1ccc(OC(F)F)cc1 | -4.47
CC(C)COc1ccc(C(=O)OCCN2CCCCC2)cc1 | 13.8
CCC(=O)c1ccc(OCC(O)CN2CCCCC2)cc1 (stereo not drawn) | 9.06
COCCC1CCCCN1C(=O)c1cc(COc2ccc(C)nc2)on1 (stereo not drawn) | -7.63
Cc1csc(=Nc2c(C)n(C)n(-c3ccccc3)c2=O)n1Cc1ccccc1 | -1.63
NC(=O)c1ccsc1NC(=O)COC(=O)c1ccc(Cl)c(N)c1 | -0.17
COc1ccc(C)cc1NC(=O)CCC(=O)Nc1nnc(C2CCCCC2)s1 | 0.87
CCN(CC1CCCN(CCc2cccc(OC)c2)C1)C(=O)c1ccoc1C (stereo not drawn) | -3.45
Cc1cc(NC(=O)CSc2nnc(-c3ccc(S(=O)(=O)N4CCCC4)cc3)n2C)no1 | -6.04
O=C(Nc1cc(S(=O)(=O)N2CCCCCC2)ccc1OCC(F)(F)F)c1cnccn1 | 9.9
Cn1c(=O)[nH]c2nncnc2c1=O | 12.4
CCCCn1c(N)c(N(CCC(C)C)C(=O)COC(=O)c2cccnc2Cl)c(=O)[nH]c1=O | 17.4
CC(=O)Nc1ccc(S(=O)(=O)NCC(=O)NCCc2ccc(S(N)(=O)=O)cc2)cc1 | -0.25
O=C(N=C1N=C2C=CC(Br)=CN2Cc2ccccc21)c1ccc([N+](=O)[O-])cc1[N+](=O)[O-] | 61.8
CCOc1ccc(OCCN2CCCCC2)cc1 | 8.17
CCOc1ccc(NC(=O)CCN2CCCCC2)cc1 | -37.2
O=C(CSc1nnc(Cn2nnc3ccccc32)o1)Nc1cccc(Cl)c1 | 3.51
N#CCO/N=C(\c1ccccc1)c1ccncc1 | 0.55
O=c1oc2ccccc2c(Nc2ccc(O)cc2)c1[N+](=O)[O-] | 35.3
O=c1oc2ccccc2c(Nc2cccc3ccccc23)c1[N+](=O)[O-] | 21.2

SMILES | inhibition [%]
COc1ccc(S(=O)(=O)N2CCN(C)CC2)cc1C | 0.44
N#Cc1ccsc1NC(=O)C1CC(=O)N(Cc2ccccc2)C1 (stereo not drawn) | 50.7
Cc1nn(CC(=O)N2CCc3ccccc3C2)c(C)c1Cl | 10.6
CCOC(=O)c1c(NC(=O)CN2CCOCC2)sc(C(=O)NC)c1C | -15.7
CCOC(=O)c1c(NC(=O)CCN2CCOCC2)sc(C)c1-c1ccccc1 | 55.4
O=C(Nc1ncc2c(n1)-c1ccccc1OC2)c1ccccc1Cl | 13.6
O=C(Nc1ncc2c(n1)-c1ccccc1OC2)c1ccc(Cl)cc1 | 75.5
COc1ccc(C(CNC(=O)c2cccc(S(=O)(=O)NCc3ccccc3)c2)N(C)C)cc1 (stereo not drawn) | -0.497
O=C(NCc1ccc2c(c1)OCO2)c1ccc(Br)s1 | 70.4
O=C(NCc1ccc2c(c1)OCO2)c1c(Cl)cccc1Cl | 3.82
CC(C)(C)OC(=O)[C@H](Cc1ccccc1)NC(=O)c1nc[nH]c1C(=O)N1CCNCC1 | 9.16
Cc1ccc(NC(=O)C2(c3ccc([N+](=O)[O-])cc3)CCCC2)cc1 | 56.9
CCOC(=O)C1CCN(c2c(-c3ccccc3)c3cc(Cl)ccc3[nH]c2=O)CC1 | -6.2
CN(Cc1ccccc1)C(=O)c1[nH]cnc1C(=O)N[C@@H](Cc1ccccc1)C(=O)OC(C)(C)C | 57.5
CC(C)Cc1cc(C(=O)Nc2ccc3c(c2)OCO3)no1 | 79
COc1ccc(NC(=O)c2cc(CC(C)C)on2)cc1OC | 27.3
CC(C)Cc1cc(C(=O)Nc2cc(Cl)ccc2Cl)no1 | 75.3
CSc1ccccc1NC(=O)c1cc(CC(C)C)on1 | 77.5
COc1ccc(NC(=O)c2ccc(NC(=O)c3cccs3)cc2)cc1 | 17.2
Cc1ccc(S(=O)(=O)N(C)/N=C2/C(=O)N(CC(=O)O)c3ccccc32)cc1 | -9.17
CC/C(=N\NC(=O)Nc1ccccc1)c1c(O)n(Cc2ccccc2)c(=O)[nH]c1=O | 0.07
O=C(/C=C/c1ccc(Br)cc1)Nc1ccc(S(=O)(=O)Nc2ncccn2)cc1 | 21.5
CCOc1ccccc1NC(=O)CCS(=O)(=O)c1cccs1 | 1.98

SMILES | inhibition [%]
C/C(=N\NC(=O)c1ccccn1)c1ccc(Cl)cc1 | 65.9
C/C(=N\NC(=O)c1cccc(Br)c1)c1cccnc1 | -8.7
O=C(NCc1ccccn1)c1ccccc1OCc1ccc(F)cc1 | -9.24
C/C(=N/NC(=O)c1ccncc1)c1c[nH]c2ccccc12 | 52.8
C/C(=N\NC(=O)c1cccc(Br)c1)c1ccc(Br)cc1 | 5.12
CCC(CC)=NNC(=O)c1ccccc1OCc1ccc(F)cc1 | 1.96
C/C(=N/NC(=O)c1ccccn1)c1ccc(O)cc1 | 65.9
C/C(=N/NC(=O)c1ccccn1)c1c[nH]c2ccccc12 | 53
CC(=O)NC(c1ccc(C(C)C)cc1)c1c(O)ccc2ccccc12 (stereo not drawn) | -3.1
Cc1cc(C)c(S(=O)(=O)N2CCCC(C(=O)N3CCCC3)C2)c(C)c1 (stereo not drawn) | -5.37
CCn1c(=O)n(CC)c2cc(NS(=O)(=O)c3ccccc3)ccc21 | 5.29
COC(=O)c1c(-c2cccnc2)csc1NC(=O)c1cc(C)on1 | 39.4
CC(C)c1ccc(NC2CCCN(C(=O)CCc3cnn(C)c3)C2)cc1 (stereo not drawn) | -5.85
CC(=O)c1sc(NC(=O)CN2C(=O)CCC2=O)nc1C | -3.51
O=c1cc([O-])[n+]2c3n1CCCN3CCC2 | -14.7
COc1cc(C(=O)N/N=C(\C)c2ccccn2)cc(OC)c1OC | 36.9
COc1ccc(C(=O)N/N=C(\C)CC(=O)Nc2ccccn2)cc1OC | -1.08
CCn1c(SCC(=O)Nc2cc(Cl)ccc2OC)nnc1C1CC1 | 1.4
COc1ccc(NC(=O)COc2nc(N(C)C)nc(N(C)C)n2)cc1 | -4.63
COc1ccc(CCC(=O)NC2CCCN(Cc3ccc(Cl)cc3)C2)cc1OC (stereo not drawn) | 7.24
OCC[C@@H]1C[C@@H](O)[C@H](O)[C@@]2(OCCc3ccccc32)O1 | -1.04
COc1cc(OC)cc(C(=O)NNC(=O)C2CCCC2)c1 | -10.6
CC(=O)N1CCc2c(sc(NC(=O)C3CC3)c2-c2nc3ccccc3s2)C1 | 12.5

SMILES | inhibition [%]
CC(C)N1CCc2c(sc(NC(=O)c3nc4ccccc4s3)c2C(N)=O)C1 | 77.9
Cc1cccc(N(CC(=O)NC(C)(C)C)C(=O)CS(=O)CC(=O)Nc2ccc(F)cc2)c1 (stereo not drawn) | -8.34
COc1ccc(-c2nnc(SCc3ccc(C(=O)O)cc3)n2N)cc1 | -5.97
COCCSc1nnc(NC(=O)CS(=O)(=O)c2ccccc2)s1 | 2.87
O=C(CS(=O)(=O)c1ccccc1)Nc1ncc([N+](=O)[O-])s1 | -8.38
O=C(CCS(=O)(=O)Cc1ccccc1)Nc1nncs1 | 60.5
Cc1nnc(NC(=O)CCS(=O)(=O)Cc2ccccc2)s1 | 57.7
O=C(Cc1csc(Nc2nc(=S)[nH]c3ccccc23)n1)N1CCN(c2cccc(C(F)(F)F)c2)CC1 | -8.89
CC(=O)N(Cc1ccccc1)Cc1nc2sc(C)c(C)c2c(=O)[nH]1 | 5.06
O=C(CN1C(=O)CSc2ccc(S(=O)(=O)N3CCOCC3)cc21)NCCCN1CCCCC1 | -5.81
Cc1ccc(S(=O)(=O)CC(=O)Nc2ccc(Cl)cn2)cc1 | 53.5
COc1ccc([N+](=O)[O-])cc1/C=N/NC(=O)CNC(=O)c1cccc(F)c1 | 23.1
CC(C)CCOCc1nc2sc3c(c2c(=O)[nH]1)CCC(C)C3 (stereo not drawn) | 27.8
CSc1nc2sc3c(c2c(=O)[nH]1)CCC(C)C3 (stereo not drawn) | -4.35
O=C(CCc1c[nH]c2ccccc12)NCc1ccc2c(c1)OCO2 | 6.21
O=C(CCc1c[nH]c2ccccc12)NCCc1ccc(Cl)cc1 | -0.44
NC(=O)CCc1c[nH]c2ccccc12 | -20.3
O=C(Cc1c[nH]c2ccccc12)NCc1ccc(Cl)cc1 | 12.5
O=C(CCCc1c[nH]c2ccccc12)NCc1ccc2c(c1)OCO2 | 7.12
CC(=O)N[C@@H](Cc1c[nH]c2ccccc12)C(=O)OCc1ccc(C#N)cc1 | 5.82
CCOC(=O)CNC(=O)CSc1ncnc2c1nnn2-c1ccc(F)cc1 | 71.2
